An excerpt weighted towards active compounds, which were near 7.9% of everything screened.
M1 ag: agonists of M1 muscarinic receptor; CHO-M1 cells, Fluo-4 calcium fluorescence, agonist mode; hits give high values; AID 626; hit rate 3% among 64,000; B-score at 10 µM;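 active = fluorescence rise, raw or as B-score row- and column-corrected plate score, outside the 99.7% band of its plate's samples, either direction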
HER2 expr 66K: lowers expression of human Her2 kinase; hit rate 0.69% among 65,000; HER2 level % of control, % at 10 µM; AID 645; SKBR-3 HER2 protein level, AlphaScreen, 18-24 h; hits give low values; P04626;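 active = HER2 level under 5% of the carrier-only control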;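 note: 100% = DMSO carrier and 0% = 500 nM PU-H71 HSP90 inhibitor; lower value means stronger loss of Her2 protein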
Cav3 T inh: blocks human Cav3.2 T-type calcium channel | O95180 | Cav3.2-expressing cells, Fluo-4 calcium fluorescence FDSS; hits give low values | B-score at 10 µM | hit rate 4% among 100,000 | AID 449739;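 active = single-dose well whose peak fluorescence ratio is a statistical outlier from its plate by either plate-standardised score or position-corrected B-score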
PLAP activator: activators of human placental alkaline phosphatase; P05187; purified PLAP enzyme, luminescent substrate read-out; hits give high values; activation fold at 20 µM; hit rate 1.2% among 96,000; AID 696; in the data active = activation fold above about 2
Target sequence (P05187 whole entry, looked up): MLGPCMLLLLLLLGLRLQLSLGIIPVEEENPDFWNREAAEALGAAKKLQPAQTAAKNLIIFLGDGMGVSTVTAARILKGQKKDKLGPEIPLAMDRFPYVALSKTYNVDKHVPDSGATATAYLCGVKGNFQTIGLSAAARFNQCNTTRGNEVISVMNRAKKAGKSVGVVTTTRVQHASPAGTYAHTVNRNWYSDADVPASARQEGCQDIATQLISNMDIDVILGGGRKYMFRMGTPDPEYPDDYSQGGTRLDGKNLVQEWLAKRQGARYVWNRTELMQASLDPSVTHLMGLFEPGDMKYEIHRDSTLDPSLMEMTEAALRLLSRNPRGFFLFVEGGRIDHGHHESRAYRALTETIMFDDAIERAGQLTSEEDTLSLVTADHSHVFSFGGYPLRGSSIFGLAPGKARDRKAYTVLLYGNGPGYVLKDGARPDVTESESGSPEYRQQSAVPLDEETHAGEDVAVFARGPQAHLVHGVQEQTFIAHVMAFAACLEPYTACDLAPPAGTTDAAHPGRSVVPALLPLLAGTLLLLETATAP
M1 antagonist: blocks the rat M1 muscarinic receptor response to acetylcholine | P08482 | CHO-M1 cells, Fluo-4 calcium, ACh EC80 antagonist mode; hits give low values | B-score at 10 µM | hit rate 3.4% among 64,000 | AID 628;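 active = calcium fluorescence response, raw or row-and-column corrected B-score, differing from the plate sample mean either way at a set confidence level, mostly lower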
* marks the source's active call; other numbers are inactive results; x = no result shown.

SMILES	M1 ag	HER2 expr 66K	Cav3 T inh	PLAP activator	M1 antagonist
Cc1ccc(C(=O)N(c2ccccc2)C2CC(C)N(C(=O)c3ccco3)c3ccccc32)cc1 (stereo not given)	x	x	-5.6*	1.7	x
CN(CC(=O)Nc1ccncc1)S(=O)(=O)c1ccc(Br)cc1	x	x	0.37	1	x
COc1ccc(-c2nc3ccccn3c2NCc2ccc3c(c2)OCO3)cc1	x	x	-4*	x	x
Cc1cccc2cc(/C=C3\N=C(c4ccccc4)OC3=O)c(N3CCOCC3)nc12	x	x	-6*	1.4	x
O=C1CCC(c2ccc(-n3ccnc3)cc2)=NN1	x	x	0.47	x	x
CCCC(=O)N1c2ccccc2C(N(C(C)=O)c2ccccc2)CC1C (stereo not given)	x	x	x	1.3	x
Cc1cc(C)n2nc3nc4c(cc3c2n1)CCCC4	0.72	119	0.15	1	-0.41
Cc1nn(-c2ccccc2)c2c1C(=O)N(Cc1ccccc1)C(=O)C(C)(C)C2	x	x	-4.3	1.1	x
CCOC(=O)N1CCN(C(=O)CSCC(=O)N=c2sc3cc(OC)ccc3n2C)CC1	-0.054	98	x	x	0.92
Cc1ccc(S(=O)(=O)N2CCN(CC(=O)NC3CCCc4ccccc43)CC2)cc1C (stereo not given)	x	x	-3.3	2.1*	x
S=C(Nc1cccc(Cl)c1)Nc1ccccc1Oc1ccccc1	x	x	-7.2*	0.7	x
CC(C)C[C@H](NC(=O)c1nc[nH]c1C(=O)N1CCc2ccccc2C1)C(=O)OC(C)(C)C	x	x	-0.26	x	x
CC(=O)c1ccc(OCC(O)CN2CCN(CCO)CC2)cc1 (stereo not given)	-0.6	93	1	0.9	0.37
CN=CC1=C(O)c2ccccc2C1=O	-0.27	85	-0.21	1	0.014
O=C(c1cc(-c2ccncc2)nc2ccccc12)N1CCN(c2ccccn2)CC1	1.6	70	-2.1	1.2	-0.34
Cc1ccc(-c2nnc3n2N=C(c2ccccc2Br)CS3)cc1	0.45	118	-4*	0.8	0.24
O=C(NCc1ccco1)C1CC(c2ccc(C(F)(F)F)cc2)=NO1 (stereo not given)	x	x	-1.1	x	x
CN1CC(c2ccccn2)C2(SC(=S)N(Cc3ccccc3)C2=O)C12C(=O)Nc1ccccc12 (stereo not given)	x	x	-4.8*	1.4	x
CC12CC(NC(=O)N1Cc1ccccc1)c1ccccc1O2 (stereo not given)	-1.8	107	-5.4*	1.1	0.71
Cc1ccc(C)c(OCCCC(=O)Nc2nccs2)c1	x	x	-4.6*	0.9	x
CCC(C)Sc1nc2ccccc2n1CC(=O)O (stereo not given)	x	x	0.31	1.1	x
Cc1cc2cc(NC(=O)c3ccco3)ccc2[nH]1	x	x	-1.2	1.1	x
O=C(NC1CCCCC1)N(Cc1ccccc1)Cc1ccco1	0.94	107	-9.1*	1.1	-0.11
CC(C)(Oc1ccc(Cl)cc1)C(=O)N/N=C/c1cn[nH]c1-c1ccccc1	x	x	-2.7	2.8*	x
Oc1ccccc1Nc1nc(NCC2CCCO2)c2ccccc2n1 (stereo not given)	0.59	92	x	0.9	-1.9
SMILES	M1 ag	HER2 expr 66K	Cav3 T inh	PLAP activator	M1 antagonist
CCc1ccc(CNC(=O)C(=O)NCCc2ccc(OC)c(OC)c2)cc1	x	x	-5.3*	x	x
Cc1nn(Cc2ccccc2)c(Cl)c1C(=O)OCc1nnc(-c2ccc(Cl)cc2)o1	2.1	69	-7.3*	1.4	-1.3
Cc1cccc(OCC(=O)Nc2ccc(N3CCCC3)cc2)c1C	-0.38	90	-0.28	1.2	-0.46
CCOC(=O)N1CCN(C(=O)c2ccc(Cn3c(=S)[nH]c4cc5c(cc4c3=O)OCO5)cc2)CC1	1.4	71	-2.3	x	-0.14
Cc1cc(C)cc(Nc2ncc3c(n2)CCCC3=O)c1	-0.14	216	0.7	1	0.36
CC(=O)Nc1ccc(Oc2cc(C#N)c(C#N)cc2N2CCCCCC2)cc1	-0.92	113	-3.8*	x	0.12
O=C(NCC(c1cccnc1)N1CCN(c2ccc(F)cc2)CC1)c1ccc(F)cc1 (stereo not given)	1.1	98	-0.46	1.5	-0.17
COc1ccc(C(=O)Nc2sc3c(c2C(=O)NCc2ccco2)CCCC3)cc1OC	x	x	-1.2	1.7	x
O=C(NCC1CCCO1)C(c1cccs1)N(Cc1cccs1)C(=O)Cn1nnc(-c2cccs2)n1 (stereo not given)	x	x	-7.1*	x	x
Cc1ccccc1Cn1c(=N)n(CC(=O)c2ccco2)c2ccccc21	-0.42	85	-4.2*	1	-0.58
O=C(COC(=O)c1cccc(S(=O)(=O)N2CCOCC2)c1)Nc1ncc(C(F)(F)F)cc1Cl	x	x	0.53	1.2	x
c1cn2c(NC3CCCC3)c(-c3ccc(N4CCOCC4)cc3)nc2cn1	1.5	100	-0.58	1.4	-0.028
CC12CC(NC(=O)N1c1cccc(C(=O)NCc3ccccc3)c1)c1ccccc1O2 (stereo not given)	x	x	x	1	x
COc1cccc(NC(=O)Cn2c(-c3cncs3)nc3ccccc32)c1	0.28	91	-0.35	2*	0.31
CN(C)S(=O)(=O)N(CC(=O)N(Cc1ccccc1)Cc1ccccc1)c1ccccc1	x	x	-2.9	1.6	x
CCN(C(=O)CSc1nc2ccccc2n1CCc1ccccc1)C1CCS(=O)(=O)C1 (stereo not given)	x	x	0.33	2.4*	x
Cc1cc(C)cc(SCc2noc(C(=O)NCc3ccccc3)c2C(=O)NCc2ccccc2)c1	x	x	-1.1	x	x
COc1ccc(S(=O)(=O)N2CCCCC2)cc1C(C)C	-0.15	87	-2.6	0.8	0.18
COC(=O)c1cc(Br)c(=O)n(Cc2ccc3c(c2)OCO3)c1	0.19	130	0.081	0.8	-0.75
O=C(CN1CCN(Cc2ccccc2)CC1)Nc1cccc(C(F)(F)F)c1	x	x	-6.6*	1.7	x
CC(=O)Oc1ccc2c(=O)c(-c3ccccc3)c(C)oc2c1	x	x	-4.5*	x	x
Cc1ccc2[nH]c3c(NCCN4CCOCC4)ncnc3c2c1	1.4	95	0.85	1	0.035
Cc1nn(C)cc1/C=N\NC(=O)c1ccc2c(c1)c(C)c(C)n2Cc1ccccc1	x	x	-3.8*	x	x
CCOc1ccccc1OCC(=O)NN1Cc2ccccc2C1=N	x	x	-0.22	1.3	x
O=C(Cc1cccs1)N(Cc1ccco1)C1(C(=O)NC2CCCC2)CCCCC1	-0.0079	65	-5.2*	1	-0.14
SMILES	M1 ag	HER2 expr 66K	Cav3 T inh	PLAP activator	M1 antagonist
FC(F)Sc1ccc(NC(=S)NCC2CCCCC2)cc1	x	x	-5.7*	1.7	x
Cc1ccccc1NC(=O)N(CCc1nc2ccccc2[nH]1)Cc1ccccc1	x	x	-4*	x	x
COc1ccc(CNC(=O)c2noc3c2CCCC3)cc1	0.72	97	-5.4*	0.9	0.32
COc1ccc(OC)c(CCNC(=O)CS(=O)(=O)Cc2nc(-c3ccc(C)cc3)oc2C)c1	0.21	93	-5.9*	1.3	-0.9
O=S(Cc1ccccc1)CC(O)(c1ccccc1)c1ccccc1 (stereo not given)	x	x	-0.92	1	x
Fc1ccccc1N1CC(c2ccccc2)C(c2cccs2)=N1 (stereo not given)	x	x	-1.7	1	x
CC1CC1C(=O)Nc1nc(-c2ccccc2)cs1 (stereo not given)	x	x	-4*	1.1	x
COc1ccc2cc(C#N)c(N3CCN(Cc4nnnn4CCC(C)C)CC3)nc2c1	-0.59	81	-1	1.4	0.58
O=S(=O)(c1ccccc1)N1CCN(c2nc3ccccc3s2)CC1	x	x	0.18	1	x
Cc1ccc(S(=O)(=O)Nc2nc3ccccc3nc2NCc2ccco2)cc1	-0.31	58	-2.5	1.2	0.18
CC(C)(C)c1ccc(C(=O)NNc2cc(N3CCCCC3)nc(N3CCCCC3)n2)cc1	x	x	-8.3*	1.3	x
